Results on 27 compounds are retold here after PubChem BioAssay (NCATS).

In assay [1] the target is Cytochrome P450 3A4 (Homo sapiens) (UniProt P08684). Briefly: qHTS Assay for Inhibitors and Substrates of Cytochrome P450 3A4 (AID 884). Note: nearly all actives have a fitted effect of over 50% in size. Note: potency is the fitted concentration of half-maximal effect. The settings on record: recombinant CYP3A4, Luciferin-PPXE luminescence; series mostly up to 57.1 µM. An outline of the steps: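 Luminescent readout of luciferin produced by CYP3A4 (20 nM) dealkylation of Luciferin-PPXE, 25 uM (its KM). NADPH-driven reaction ran 60 min at RT after 10 min compound preincubation; data scaled to 57 uM ketoconazole as 100% inhibition.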
Cytochrome P450 3A4 (Homo sapiens), sequence (P08684 whole entry, looked up): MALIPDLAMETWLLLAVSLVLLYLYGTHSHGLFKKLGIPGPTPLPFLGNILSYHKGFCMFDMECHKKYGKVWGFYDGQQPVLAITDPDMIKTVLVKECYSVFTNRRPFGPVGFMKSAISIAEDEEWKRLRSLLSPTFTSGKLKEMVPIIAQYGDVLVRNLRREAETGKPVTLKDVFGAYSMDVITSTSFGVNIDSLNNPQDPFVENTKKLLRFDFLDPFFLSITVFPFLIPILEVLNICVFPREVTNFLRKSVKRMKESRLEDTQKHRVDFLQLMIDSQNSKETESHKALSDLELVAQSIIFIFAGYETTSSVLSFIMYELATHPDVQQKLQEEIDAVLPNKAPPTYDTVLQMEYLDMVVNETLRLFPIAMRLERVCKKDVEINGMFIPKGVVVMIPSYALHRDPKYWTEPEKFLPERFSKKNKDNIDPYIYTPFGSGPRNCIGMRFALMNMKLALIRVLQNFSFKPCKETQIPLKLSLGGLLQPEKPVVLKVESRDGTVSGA

For assay [2] the target is unchanged. Kind of assay: qHTS Assay for Activators of Cytochrome P450 3A4 (AID 885). Note: nearly all actives have a fitted effect of over 65% in size. Note: potency is the fitted concentration of half-maximal effect. The conditions noted are these: recombinant CYP3A4, Luciferin-PPXE luminescence, 60 min; series mostly up to 57.1 µM. The gist of the method: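 CYP3A4 activity: Luciferin-PPXE O-dealkylation, 25uM substrate, 200mM KPO4, RT throughout. Read-out is luciferase luminescence; higher values reflect activation.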

The nature of assay [3]: Confirmation and Secondary Assay for Modulators of Hemoglobin Beta Chain Splicing at IVS2 654 locus (AID 910).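 Note: HeLa cells stably carrying EGFP split by mutant beta-globin IVS2-654 intron; per-well total GFP intensity by laser scanning cytometry after 2-day treatment.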 The conditions noted are these: HeLa EGFP-654 splicing reporter, GFP fluorescence, 48 h; series mostly up to 46.1 µM. An outline of the steps:
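Readout: per-well total peak green fluorescence (488 nm ex, 500–520 nm em) from objects 5–250 µm, reflecting correct splicing of an EGFP-654 reporter. Compounds were applied for 2 days at 37 °C to overnight-plated HeLa EGFP-654 cells; controls were DMSO and 500 nM IVS2-654 PNA.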

The target of assay [4] is Cytochrome P450 2C9 (Homo sapiens) (UniProt P11712). Kind of assay: qHTS Assay for Inhibitors and Substrates of Cytochrome P450 2C9 (AID 883). Note: nearly all actives have a fitted effect of over 60% in size. Note: potency is the fitted concentration of half-maximal effect. The conditions noted are these: recombinant CYP2C9, luciferin-H luminescence, 60 min; series mostly up to 57.1 µM. The gist of the method: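 Luminescent read-out of deoxyluciferin hydroxylation, normalized to 57uM sulphaphenazole (AC100). Reaction: 10nM enzyme, 100uM Luciferin-H (equal to KM), 25mM KPO4, 10 min compound preincubation, then 60 min with NADPH regeneration, both at 37C.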
Cytochrome P450 2C9 (Homo sapiens), sequence (P11712 whole entry, looked up): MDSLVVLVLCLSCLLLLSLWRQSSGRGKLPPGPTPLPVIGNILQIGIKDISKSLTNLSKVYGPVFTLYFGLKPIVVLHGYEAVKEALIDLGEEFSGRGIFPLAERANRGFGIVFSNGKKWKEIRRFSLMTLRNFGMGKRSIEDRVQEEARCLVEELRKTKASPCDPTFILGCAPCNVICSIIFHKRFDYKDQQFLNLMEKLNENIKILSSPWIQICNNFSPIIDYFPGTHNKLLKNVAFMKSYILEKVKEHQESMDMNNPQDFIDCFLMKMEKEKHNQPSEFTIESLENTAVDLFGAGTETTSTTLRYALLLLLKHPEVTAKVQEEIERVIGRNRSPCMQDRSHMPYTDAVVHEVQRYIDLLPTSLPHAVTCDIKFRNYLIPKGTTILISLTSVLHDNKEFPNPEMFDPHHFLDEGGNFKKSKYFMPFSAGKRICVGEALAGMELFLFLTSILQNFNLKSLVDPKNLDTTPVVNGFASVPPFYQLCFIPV

A short description of assay [5]: Cellular Toxicity (caspase-3) Hek293 (AID 664).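 Note: cells exposed to compound for 16 h at 37 °C before readout.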 The conditions noted are these: HEK293 caspase-3 activation, DMSO = 0%, 100 µM tamoxifen = 100%; series mostly up to 92.2 µM. An outline of the steps:
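Luminescent Caspase-Glo 3/7 readout (aminoluciferin release) in HEK293 cells after 16 h compound treatment, 37 °C. Normalization: DMSO = basal, 100 uM tamoxifen = 100% stimulation. Concentration-response fitted with standard Hill equation for AC50.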

A short description of assay [6]: Cellular Toxicity (caspase-3) N2a (AID 665).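 Note: compound exposure lasted 16 h at 37 °C before readout.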 The conditions noted are these: N2a cells, luminescence, normalized: DMSO 0%, 10 µM staurosporine 100%; series mostly up to 92.2 µM. The gist of the method: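 Luminescent Caspase-Glo 3/7 readout in N2a mouse neuroblastoma cells after 16 h compound exposure at 37 °C. Signal scaled to DMSO (basal) and 10 uM staurosporine (100%). Concentration-response fitted with Hill equation for AC50.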

Assay [7] can be described thus: Cellular Toxicity (caspase-3) NIH 3T3 (AID 666). The conditions noted are these: NIH 3T3 caspase-3 activation, apoptosis/toxicity, 0% DMSO, 100% is 100 µM tamoxifen; series mostly up to 92.2 µM. An outline of the steps: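 NIH 3T3, 1000 cells/well, 5 hr settle then 16 hr compound at 37°C; Caspase-Glo 3/7, 20 min RT, luminescence. DMSO = basal, 100 uM tamoxifen = 100%. Hill-equation AC50, qHTS.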

Assay [8] in a line: Cellular Toxicity (caspase-3) Renal Proximal Tubule (AID 667).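 Note: cells exposed to compound for 16 hours at 37 °C before detection.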 The settings on record: renal proximal tubule cells, primary cells freshly taken from rat, solvent-only wells 0%, staurosporine 100%; series mostly up to 91.7 µM. The source says: NIH Chemical Genomics Center [NCGC]
NIH Molecular Libraries Screening Centers Network [MLSCN]
National Institutes of Environmental Health Sciences [NIEHS]
National Toxicology Program [NTP]
We have developed a 1536-well cell-based assay for quantitative high throughput screening (qHTS) against a number of cell lines to determine in vitro caspase 3/7 activity of small molecules. This particular assay uses the primary kidney proximal tubule cells freshly isolated from rat.
NCGC Assay Protocol Summary:
The Caspase-Glo 3/7 assay (Promega) is a homogeneous method to measure caspase-3 and caspase-7 activities in cultured cells. The quantitation of caspase 3/7 activity is based on the cleavage of a peptide-aminoluciferin substrate. […]
Using the Caspase-Glo 3/7 assay, the amount of caspase 3/7 activity was measured in the rat kidney proximal tubule cells with complete culture medium following compound treatment for 16 hours. […] Library compounds were measured for their ability to cause the activation of caspase 3/7 in the cell line, as reflected by an increase in luminescence signal, in a concentration-dependent manner. […] AC50 values were determined from concentration-response data modeled with the standard Hill equation. […]
8. Detection; Luminescence; Viewlux plate reader […]

For assay [9], the target named is Cytochrome P450 2D6 (Homo sapiens) (UniProt P10635). Kind of assay: qHTS Assay for Inhibitors and Substrates of Cytochrome P450 2D6 (AID 891). Note: potency is the fitted concentration of half-maximal effect; nearly all actives have a fitted effect of over 60% in size. The settings on record: recombinant CYP2D6, luciferin-ME EGE luminescence. The gist of the method: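 Luminescent read-out of luciferin formed by 5 nM human CYP2D6 demethylating 30 uM Luciferin-ME EGE (Km level) over 60 min at room temperature after NADPH regeneration addition. Data normalized to full inhibition by 1.43 uM quinidine.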
Cytochrome P450 2D6 (Homo sapiens), sequence (P10635 whole entry, looked up): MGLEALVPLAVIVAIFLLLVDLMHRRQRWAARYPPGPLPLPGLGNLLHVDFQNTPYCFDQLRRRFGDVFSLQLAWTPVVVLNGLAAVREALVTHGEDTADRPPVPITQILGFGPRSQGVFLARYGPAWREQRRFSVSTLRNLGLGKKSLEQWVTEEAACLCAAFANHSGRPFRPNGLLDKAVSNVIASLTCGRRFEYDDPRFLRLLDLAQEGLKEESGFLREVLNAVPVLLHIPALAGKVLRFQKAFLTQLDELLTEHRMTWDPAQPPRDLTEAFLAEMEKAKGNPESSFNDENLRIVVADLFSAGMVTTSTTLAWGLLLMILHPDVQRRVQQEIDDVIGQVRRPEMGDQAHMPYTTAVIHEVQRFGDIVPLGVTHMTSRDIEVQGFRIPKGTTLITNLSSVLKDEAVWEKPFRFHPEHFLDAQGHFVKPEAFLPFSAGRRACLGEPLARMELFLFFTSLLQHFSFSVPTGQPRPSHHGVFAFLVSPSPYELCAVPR

Assay [10] addresses Cytochrome P450 2C19 (Homo sapiens) (UniProt P33261). Kind of assay: qHTS Assay for Inhibitors and Substrates of Cytochrome P450 2C19 (AID 899). Note: potency is the fitted concentration of half-maximal effect; nearly all actives have a fitted effect of over 60% in size. The settings on record: recombinant CYP2C19, luciferin-H EGE luminescence. An outline of the steps: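 Luminescence readout of luciferin formed from 10uM Luciferin-H EGE (KM level) by 5 nM CYP2C19 in 50mM KPO4. 60 min NADPH-driven reaction at 37C after 10 min compound preincubation; data scaled to 57uM ketoconazole inhibition.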

SMILES strings stand for the structures. Inconclusive results are not listed. Entries that show only a call come without a potency. Activity calls are given as the source filed them. Calls come from the whole dose curve; as a rule, active = well fitted curve in the direction sought with a large enough effect; inconclusive = small, poorly fitted or top-dose-only effect, or another doubt; inactive = no such curve, though single readings can be large; an effect the other way counts as inactive or inconclusive.

Cytochrome P450 2C19 (Homo sapiens), sequence (P33261 whole entry, looked up): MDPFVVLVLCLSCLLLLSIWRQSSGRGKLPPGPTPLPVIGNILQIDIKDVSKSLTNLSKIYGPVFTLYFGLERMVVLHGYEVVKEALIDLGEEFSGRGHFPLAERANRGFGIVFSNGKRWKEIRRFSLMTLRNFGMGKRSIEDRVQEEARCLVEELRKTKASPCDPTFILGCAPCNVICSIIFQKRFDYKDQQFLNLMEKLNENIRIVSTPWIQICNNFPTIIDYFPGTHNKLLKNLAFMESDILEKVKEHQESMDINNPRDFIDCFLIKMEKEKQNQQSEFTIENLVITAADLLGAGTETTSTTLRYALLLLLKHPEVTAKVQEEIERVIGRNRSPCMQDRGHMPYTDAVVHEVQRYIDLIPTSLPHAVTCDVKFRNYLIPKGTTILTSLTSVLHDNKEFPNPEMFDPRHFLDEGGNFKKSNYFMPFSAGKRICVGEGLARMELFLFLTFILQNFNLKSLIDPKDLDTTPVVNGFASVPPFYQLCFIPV

Regarding `CN1C(=O)C(Cc2c[nH]c3ccccc23)NC1=S` (configuration not stated), the Potency in [1] is 6.31 µM (active). For the same compound, in assay [2], the Potency entry is “inactive”. `CCC(c1ccc(O)cc1)C(CC)c1ccc(O)cc1` (configuration not stated): the outcome in assay [3] was inactive. For `Cc1cc2nc3c(=O)[nH]c(=O)nc-3n(CC(O)C(O)C(O)CO)c2cc1C` (configuration not stated), the Potency entry in [4] and in assay [1] was “inactive” throughout. For the compound `NC(=O)c1nnn(Cc2cc(Cl)c(C(=O)c3ccc(Cl)cc3)c(Cl)c2)c1N`, the activity change, negative = inhibition in [4] was 52.5% [at 11.4 µM] (inactive). Take `C[C@@H]1C[C@H]2[C@@H]3CCC4=CC(=O)C=C[C@]4(C)[C@@]3(F)[C@@H](O)C[C@]2(C)[C@@]1(O)C(=O)CO`: the compound was classed as inactive in assay [5], in assay [6], in assay [7] and in [8]. `CS(=O)(=O)c1ccc(C2=C(c3ccccc3)C(=O)OC2)cc1`: in [1], the Potency result is “inactive”. In [3], the compound was called inactive. For the compound `COc1ccc2cc1Oc1ccc(cc1)C[C@H]1c3cc(c(OC)cc3CCN1C)Oc1c(OC)c(OC)cc3c1[C@H](C2)N(C)CC3`, the Potency result in [1] is “inactive”. Consider `CC1(C)OC2CC3C4CC(F)C5=CC(=O)C=CC5(C)C4C(O)CC3(C)[C@]2(C(=O)CO)O1` (some centres not stated), for which the Potency result in assay [2] was “inactive”. The call in assay [3] was inactive.

As for `Clc1ccc(COC(Cn2ccnc2)c2ccc(Cl)cc2Cl)c(Cl)c1` (configuration not stated), in assay [4], the Potency was 0.316 µM (active). For `CCCCC(C=O)NC(=O)C(CC(C)C)NC(=O)OCc1ccccc1` (configuration not stated), the Potency result in [2] is “inactive”. Turning to `CC[C@H](C)C(=O)O[C@H]1C[C@H](O)C=C2C=C[C@H](C)[C@H](CC[C@@H](O)C[C@@H](O)CC(=O)O)[C@H]21`, the Potency entry in [1] is “inactive”. For `Cc1cc(NC(=O)Nc2ccc(N(C)C)cc2)c2cc(F)cc(F)c2n1`, the Potency in assay [4] and in assay [1] was 6.31 µM (active) throughout. In addition, the Potency result in [2] was “inactive”. For `O=C1C(CCC(O)c2ccc(F)cc2)C(c2ccc(O)cc2)N1c1ccc(F)cc1` (configuration not stated), in [3], the compound was called inactive.

For the compound `CCC(=C(CC)c1ccc(O)cc1)c1ccc(O)cc1`, the Potency in assay [4] was 12.6 µM (active).

Consider `COC1CCC(C(=O)c2ccc3nc4c(cc3c2)CCCO4)CC1` (configuration not stated), for which, in [1], the Potency result is “inactive”. Further, the Potency in assay [2] was 5.01 µM (active). Regarding `CN1CCN2c3ncccc3Cc3ccccc3C2C1` (configuration not stated), the results for the Potency in assay [4], in assay [9] and in [10] were 0.0501 µM (active), 0.501 µM (active) and 0.0501 µM (active), respectively. With `OC(c1cc(C(F)(F)F)nc2c(C(F)(F)F)cccc12)C1CCCCN1` (configuration not stated), the outcome in [3] was inactive. Consider `CC(NCCc1ccc(O)cc1)C(O)c1ccc(O)cc1` (configuration not stated), for which the Potency entry in [1] was “inactive”. The result in assay [3] was inactive. Turning to `CN(C)c1ccccc1CN1CCCN(Cc2ccccc2N(C)C)C1c1ccncc1`, the activity change, positive = activation in assay [2] is -30.9% [at 11.4 µM] (inactive). Further, the Potency in assay [9] is 1.26 µM (active). Take `Cc1ccc(NC(=O)c2cccc(N(C)C)c2)cc1NC(=O)c1ccc(O)cc1`: in assay [4], the Potency entry was “inactive”. Turning to `Cc1ccc2c(c1)C(=O)[C@]1(O)CCN(c3ccccc3)C1=N2`, in assay [2], the Potency result is “inactive”.

`CN(C)CCN(Cc1ccc(Cl)cc1)c1ccccn1`: the Potency in assay [9] is 0.02 µM (active); in [10], 6.31 µM (active). Regarding `O=c1cc(-c2ccc(O)c(O)c2)oc2cc(O)cc(O)c12`, the Potency entry in [2] is “inactive”.

As to `NS(=O)(=O)c1cc(Cl)c(Cl)c(S(N)(=O)=O)c1`, the Potency entry in assay [4] is “inactive”. As for `COc1ccc2ccc(=O)oc2c1CC=C(C)C`, the compound was called inactive in [3]. Turning to `COc1ccnc(CS(=O)c2nc3ccc(OC(F)F)cc3[nH]2)c1OC` (configuration not stated), the compound was called inactive in [3]. Take `NCC1CCC(C(=O)O)CC1` (configuration not stated): in assay [3], the compound was classed as inactive.
